SMILES strings stand for the structures. Results filed as inconclusive are left out. Calls of active or inactive are those of the source. Calls come from the whole dose curve; as a rule, active = well fitted curve in the direction sought with a large enough effect; inconclusive = small, poorly fitted or top-dose-only effect, or effect the other way, or another doubt; inactive = no such curve, though single readings can be large or run the other way.

Amyloid-beta precursor protein (Homo sapiens), sequence (P05067 whole entry, looked up, the tested form may be a part): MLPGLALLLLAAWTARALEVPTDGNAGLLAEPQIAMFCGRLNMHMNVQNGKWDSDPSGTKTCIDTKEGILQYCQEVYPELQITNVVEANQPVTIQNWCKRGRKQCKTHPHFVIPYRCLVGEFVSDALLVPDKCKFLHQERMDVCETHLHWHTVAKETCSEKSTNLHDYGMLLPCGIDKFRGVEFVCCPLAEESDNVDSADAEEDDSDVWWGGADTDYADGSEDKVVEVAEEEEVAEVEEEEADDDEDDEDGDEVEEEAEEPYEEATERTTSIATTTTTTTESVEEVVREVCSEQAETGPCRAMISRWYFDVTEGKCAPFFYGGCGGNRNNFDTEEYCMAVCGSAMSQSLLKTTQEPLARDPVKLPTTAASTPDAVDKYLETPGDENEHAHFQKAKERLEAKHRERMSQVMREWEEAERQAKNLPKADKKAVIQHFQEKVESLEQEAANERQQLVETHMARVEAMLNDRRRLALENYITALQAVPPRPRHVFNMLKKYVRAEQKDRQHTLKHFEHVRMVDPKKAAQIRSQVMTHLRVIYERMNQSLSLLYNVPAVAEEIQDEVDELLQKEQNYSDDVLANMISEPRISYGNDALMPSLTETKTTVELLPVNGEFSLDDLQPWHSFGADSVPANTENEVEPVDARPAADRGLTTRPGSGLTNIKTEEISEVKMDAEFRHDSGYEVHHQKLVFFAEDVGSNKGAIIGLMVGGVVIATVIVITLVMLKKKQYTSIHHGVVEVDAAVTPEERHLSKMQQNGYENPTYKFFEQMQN

The target of this test is Amyloid-beta precursor protein (Homo sapiens) (UniProt P05067). As to the kind of experiment: Assay for Inhibitors of the fibrillization of the Beta-Amyloid Protein Fragment, A-beta 1-42. To be noted: A-beta 1-42 fibrillization, ThT fluorescence, 4 h; series mostly up to 80 µM; activity, positive = inhibition: at the top concentration. The source says:
NIH Molecular Libraries Probe Production Network [MLPCN] NIH Chemical Genomics Center [NCGC] MLPCN Grant: X01 MH083262-01 Assay Provider: Carlo Ballatore, University of Pennsylvania NCGC Assay Overview: The microtubule-associated protein tau is an abundant protein in the axons of neurons that stabilizes microtubules. With its ability to modulate microtubule dynamics, tau contributes directly or indirectly, to key structural and regulatory cellular functions. Particularly important is the influence tau exerts on axonal transport, which allows signaling molecules, trophic factors and other essential cellular constituents to travel along the axons. Under pathological conditions, tau becomes sequestered into insoluble aggregates called neurofibrillary tangles. This phenomenon is believed to have pathological consequences by promoting axonal transport deficits that ultimately lead to synaptic dysfunction and neuronal loss. Beta-amyloid protein undergoes a similar type of aggregation as tau and is implicated in the pathology of Alzheimer's disease. To examine the selectivity of tau fibrillization inhibitors, compounds were tested in an in vitro assay for fibrillization of the beta-amyloid fragment, A-beta 1-42. Crystal, A. S., Giasson, B. I., Crowe, A., Kung, M. P., Zhuang, Z. P., Trojanowski, J. Q., and Lee, V. M. Y. (2003) Journal of Neurochemistry 86, 1359-1368.
NCGC Assay Protocol Summary: Synthetic A-beta 1-42 aliquots were reconstituted to 2 mg/ml in DMSO and then diluted to 15 uM in 25 mM Tris, pH 7.0 buffer to which test compound was added at 50 uM final concentration, or at several concentrations ranging from 0.16-40 uM. The reaction mixtures were dispensed at 25 ul/well into a 384-well plate and then incubated at 37 C for 4 hrs. Upon completion of the reaction, 25 ul of 25 uM ThT was added to each well followed by ThT fluorescence readings as described above for K18PL.
For the compound `O=S(=O)(c1ccc2c(c1)OCCO2)N1CCN(c2nc(-c3ccccc3)nc3ccccc23)CC1`, the “activity, positive = inhibition” value was -8.26% (inactive).
Under `Nc1nn(-c2ccccc2)c(=O)c2c(N)scc12` stands -16.8% (inactive).
Under `CCOC(=O)c1nn(-c2ccccc2F)c(=O)c2c(N)scc12` stands 5.98% (inactive); under `Nc1scc2c(C(=O)N3CCOCC3)nn(-c3ccccc3)c(=O)c12`, 5.25% (inactive); under `CCOC(=O)c1nn(-c2ccccc2)c(=O)c2c(N)scc12`, 2.97% (inactive).
For `CCOC(=O)c1ccc(-n2nc(C(=O)OCC)c3csc(N)c3c2=O)cc1`, the “activity, positive = inhibition” value was -0.14% (inactive).
`CCOC(=O)c1nn(-c2ccc(C)c(C)c2)c(=O)c2c(N)scc12`: the “activity, positive = inhibition” value was -17.1% (inactive).
Under `Cc1ccc(S(=O)(=O)N2CCN(c3nc(-c4ccccc4)nc4ccccc34)CC2)cc1` stands -11.6% (inactive); under `CC(=O)Nc1sc(C)c2cnn(-c3ccccc3)c(=O)c12`, 27.7% (inactive); under `COc1ccc(-n2nc(C(=O)O)c3csc(N)c3c2=O)cc1`, 7.71% (inactive).
In the case of `NC(=O)c1nn(-c2ccccc2)c(=O)c2c(N)scc12` it was -7.43% (inactive); in that of `Nc1scc2c(CO)nn(-c3ccccc3)c(=O)c12`, -12.8% (inactive).
In the case of `COc1ccc(NC(=O)CSc2nnc(CCC(=O)Nc3ccc(C)c(Cl)c3)n2C)cc1` it was -21.2% (inactive).
